# From PubChem BioAssay (EPA / NIEHS)
# “And” between values parts separate entries of the source, which are not always exact repeats. Equal entries are not always repeated. Results filed as inconclusive are left out. The source made the active and inactive calls. The calls were made as follows: active = hit-call score of the fitted dose curve at least 0.9, where 1 is the maximum; inconclusive = response in the unintended direction; inactive = score below 0.9.
# Columns and labels:
# [1] = target: bovine Gamma-Aminobutyric Acid Type A Receptor BDZ, alpha 5 site (GABARa5), GABRA5 (gene 523515) (UniProt Q08E50); experiment: NVS_LGIC_bGABARa5: NovaScreen (NVS) Ligand-Gated Ion Channel Assay for bovine Gamma-Aminobutyric Acid Type A Receptor BDZ, alpha 5 site (GABARa5) (AID 2283323)
# How it was run: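 Radioligand competitive displacement binding on bovine hippocampal membranes, read 1 hr after dosing by filter-based scintillation counting. Primary screen at 25 uM in duplicate; actives (e.g. ≥30% inhibition) then run in concentration-response up to 50 uM.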
# [2] = target: rat Gamma-Aminobutyric Acid Type A Receptor, Non-Selective (GABAR-NonSelective), Gabra1 (gene 29705) (UniProt P62813); experiment: NVS_LGIC_rGABAR_NonSelective: NovaScreen (NVS) Ligand-Gated Ion Channel Assay for rat Gamma-Aminobutyric Acid Type A Receptor, Non-Selective (GABAR-NonSelective) (AID 2283326)
# How it was run: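 Radioligand displacement on rat whole-brain extract, 1 h, filter scintillation readout; signal loss fitted versus DMSO. Primary screen in duplicate at 25 uM; hits (e.g. ≥30% inhibition) retested in concentration-response up to 50 uM.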
# [3] = target: Voltage-gated inwardly rectifying potassium channel KCNH2 (Homo sapiens) (UniProt Q12809); experiment: NVS_IC_hKhERGCh: NovaScreen (NVS) Ion Channel Assay for human Potassium Channel ERG (KhERGCh) (AID 2283333)
# Method: NVS_IC_hKhERGCh is a biochemical, single-readout assay that uses extracted gene-proteins from CHO in a cell-free assay. Measurements were taken 0.75 hour after chemical dosing in a 48-well plate.NVS_IC_hKhERGCh is one of one assay component(s) measured or calculated from the NVS_IC_hKhERGCh assay. It is designed to make measurements of radioligand binding, a form of binding reporter, as detected with scintillation counting signals by Filter-based radiodetection technology.Data from the assay component NVS_IC_hKhERGCh was analyzed into 1 assay endpoint. This assay endpoint, NVS_IC_hKhERGCh, was analyzed in the positive analysis fitting direction relative to DMSO as the negative control and baseline of activity. […] Furthermore, this assay endpoint can be referred to as a primary readout, because the performed assay has only produced 1 assay endpoint. […]
# Binding assays used specific radioligands (tritiated, iodinated) with non-radioactive competitive displacement ligands in agonist or antagonist protocols (as indicated) and various reference compounds and inhibitors to titrate specific binding to receptors and transporters. Most enzyme assays (CYPs, kinases, phosphatases, proteases, HDACs) used recombinant protein and specific substrates (fluorescence mostly, some colorimetric and radioactive) and inhibitors, followed by a biochemical separation of substrate and product. […]
# [4] = tested on: guinea pig Histamine Receptor (H2), gene 100729734; experiment: NVS_GPCR_gH2: NovaScreen (NVS) G Protein-Coupled Receptor Assay for guinea pig Histamine Receptor (H2) (AID 2283342)
# How it was run: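 Radioligand displacement on guinea pig striatal membranes, 1 h after dosing, filter-based scintillation counting; loss of signal versus DMSO. Single-point screen at 25 uM in duplicate, then concentration-response up to 50 uM.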
# [5] = target: bovine Gamma-Aminobutyric Acid Type A Receptor Agonist (GABAR Agonist), GABRA1 (gene 780973) (UniProt P08219); experiment: NVS_LGIC_bGABAR_Agonist: NovaScreen (NVS) Ligand-Gated Ion Channel Assay for bovine Gamma-Aminobutyric Acid Type A Receptor Agonist (GABAR Agonist) (AID 2283338)
# Method: NVS_LGIC_bGABAR_Agonist is a biochemical, single-readout assay that uses extracted gene-proteins from Bovine cerebellar membranes in a tissue-based cell-free assay. Measurements were taken 1 hour after chemical dosing in a 48-well plate.NVS_LGIC_bGABAR_Agonist is one of one assay component(s) measured or calculated from the NVS_LGIC_bGABAR_Agonist assay. It is designed to make measurements of radioligand binding, a form of binding reporter, as detected with scintillation counting signals by Filter-based radiodetection technology.Data from the assay component NVS_LGIC_bGABAR_Agonist was analyzed into 1 assay endpoint. This assay endpoint, NVS_LGIC_bGABAR_Agonist, was analyzed in the positive analysis fitting direction relative to DMSO as the negative control and baseline of activity. Using a type of binding reporter, gain-of-signal activity can be used to understand changes in the binding as they relate to the gene GABRA1. Furthermore, this assay endpoint can be referred to as a primary readout, because the performed assay has only produced 1 assay endpoint. To generalize the intended target to other relatable targets, this assay endpoint is annotated to the ion channel intended target family, where the subfamily is ligand-gated ion channel. […]
# bovine Gamma-Aminobutyric Acid Type A Receptor Agonist (GABAR Agonist), GABRA1 (gene 780973), sequence (P08219 whole entry, looked up): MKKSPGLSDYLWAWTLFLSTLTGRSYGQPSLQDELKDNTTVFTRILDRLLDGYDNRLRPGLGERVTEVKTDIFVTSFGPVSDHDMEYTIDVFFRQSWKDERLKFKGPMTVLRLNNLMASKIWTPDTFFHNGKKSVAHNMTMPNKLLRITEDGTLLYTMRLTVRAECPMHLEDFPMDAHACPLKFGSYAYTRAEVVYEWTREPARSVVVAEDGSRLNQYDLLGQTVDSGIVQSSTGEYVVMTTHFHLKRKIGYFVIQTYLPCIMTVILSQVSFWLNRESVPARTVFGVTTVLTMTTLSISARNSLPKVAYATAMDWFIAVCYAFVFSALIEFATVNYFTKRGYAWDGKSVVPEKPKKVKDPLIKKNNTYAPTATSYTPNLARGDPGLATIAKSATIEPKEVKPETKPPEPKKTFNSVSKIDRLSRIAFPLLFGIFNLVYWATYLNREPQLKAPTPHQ
# bovine Gamma-Aminobutyric Acid Type A Receptor BDZ, alpha 5 site (GABARa5), GABRA5 (gene 523515), sequence (Q08E50 whole entry, looked up): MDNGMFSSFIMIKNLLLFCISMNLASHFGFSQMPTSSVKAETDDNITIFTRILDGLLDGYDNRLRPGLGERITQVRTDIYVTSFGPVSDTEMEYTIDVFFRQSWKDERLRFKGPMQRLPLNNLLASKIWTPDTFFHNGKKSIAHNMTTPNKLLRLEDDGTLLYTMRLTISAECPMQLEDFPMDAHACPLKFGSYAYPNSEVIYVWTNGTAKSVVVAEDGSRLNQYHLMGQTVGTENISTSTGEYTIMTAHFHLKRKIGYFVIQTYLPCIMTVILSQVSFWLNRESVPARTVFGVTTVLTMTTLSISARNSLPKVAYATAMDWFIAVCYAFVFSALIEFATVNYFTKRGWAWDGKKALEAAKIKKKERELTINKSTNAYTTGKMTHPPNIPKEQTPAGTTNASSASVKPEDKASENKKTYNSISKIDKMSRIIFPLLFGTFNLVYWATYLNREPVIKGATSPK
# rat Gamma-Aminobutyric Acid Type A Receptor, Non-Selective (GABAR-NonSelective), Gabra1 (gene 29705), sequence (P62813 whole entry, looked up): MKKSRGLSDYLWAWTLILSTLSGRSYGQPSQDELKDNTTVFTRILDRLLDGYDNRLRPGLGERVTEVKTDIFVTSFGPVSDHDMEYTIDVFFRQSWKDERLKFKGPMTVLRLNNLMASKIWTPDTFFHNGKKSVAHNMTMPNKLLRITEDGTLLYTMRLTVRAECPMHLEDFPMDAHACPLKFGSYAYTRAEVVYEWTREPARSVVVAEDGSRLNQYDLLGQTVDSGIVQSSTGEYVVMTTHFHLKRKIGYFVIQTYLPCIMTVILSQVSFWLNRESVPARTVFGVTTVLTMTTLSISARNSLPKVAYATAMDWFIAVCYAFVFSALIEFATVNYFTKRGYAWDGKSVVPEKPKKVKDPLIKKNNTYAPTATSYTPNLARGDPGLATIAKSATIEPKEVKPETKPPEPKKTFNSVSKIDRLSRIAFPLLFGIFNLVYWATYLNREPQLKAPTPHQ
# Voltage-gated inwardly rectifying potassium channel KCNH2 (Homo sapiens), sequence (Q12809 whole entry, looked up): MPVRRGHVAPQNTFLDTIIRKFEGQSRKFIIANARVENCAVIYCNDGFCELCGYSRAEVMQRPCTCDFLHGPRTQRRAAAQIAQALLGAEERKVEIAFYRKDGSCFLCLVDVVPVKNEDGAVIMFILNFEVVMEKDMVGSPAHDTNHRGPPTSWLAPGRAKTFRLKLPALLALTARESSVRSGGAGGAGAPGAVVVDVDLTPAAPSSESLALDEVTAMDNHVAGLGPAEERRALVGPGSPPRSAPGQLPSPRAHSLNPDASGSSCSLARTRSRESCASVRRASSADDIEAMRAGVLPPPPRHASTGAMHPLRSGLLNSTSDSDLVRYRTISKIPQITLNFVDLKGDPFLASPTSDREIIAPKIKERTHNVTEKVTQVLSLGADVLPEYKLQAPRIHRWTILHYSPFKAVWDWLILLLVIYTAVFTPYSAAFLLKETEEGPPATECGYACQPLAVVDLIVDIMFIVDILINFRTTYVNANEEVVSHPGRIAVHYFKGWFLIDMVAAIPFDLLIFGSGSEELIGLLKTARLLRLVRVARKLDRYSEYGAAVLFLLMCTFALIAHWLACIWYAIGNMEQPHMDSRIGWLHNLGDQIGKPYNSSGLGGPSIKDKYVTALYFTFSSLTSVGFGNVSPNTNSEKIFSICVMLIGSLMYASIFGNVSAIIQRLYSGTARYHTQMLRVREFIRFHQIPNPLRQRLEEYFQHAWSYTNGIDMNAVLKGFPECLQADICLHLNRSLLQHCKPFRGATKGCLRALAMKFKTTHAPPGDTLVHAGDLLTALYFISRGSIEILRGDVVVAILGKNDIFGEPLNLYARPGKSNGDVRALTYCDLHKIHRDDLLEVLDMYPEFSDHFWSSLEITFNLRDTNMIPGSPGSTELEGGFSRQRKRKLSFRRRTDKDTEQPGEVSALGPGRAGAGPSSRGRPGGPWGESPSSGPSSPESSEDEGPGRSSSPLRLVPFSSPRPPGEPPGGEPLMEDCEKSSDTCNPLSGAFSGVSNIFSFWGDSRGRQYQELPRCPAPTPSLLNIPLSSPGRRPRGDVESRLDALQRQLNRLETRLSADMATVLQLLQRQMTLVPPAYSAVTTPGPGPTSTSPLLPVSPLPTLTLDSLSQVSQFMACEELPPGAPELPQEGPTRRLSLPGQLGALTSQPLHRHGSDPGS
smiles,measurement,setting,value
C=C(C)C(N)=O,outcome,[1],inactive
O=C(c1ccc(OCCN2CCCCC2)cc1)c1c(-c2ccc(O)cc2)sc2cc(O)ccc12,outcome,[2],inactive
same,AC50,[3],5.34 µM (active)
same,AC50,[4],4.18 µM (active)
CC/C(=C(\c1ccccc1)c1ccc(OCCN(C)C)cc1)c1ccccc1,outcome,[5],inactive
same,AC50,[4],4.7 µM (active) and 1.19 µM (active)
